Bioassay records: PubChem, University of Kansas High Throughput Screening Laboratory
mHTT CaM bind – mutant huntingtin-calmodulin interaction inhibitors – biochemical, AlphaScreen, primary screen; P42858; AlphaScreen His-mHTT/GST-CaM binding, luminescence; inhibition, % at 15 µM; 190,000 tested, 3.6% active;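 further: 0% = both proteins with DMSO and 100% = one protein alone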
Pf apPOL block – Pf-apPOL inhibitors, biochemical, fluorescence; Recombinant Pf-apPOL, molecular beacon fluorescence, 1.5 h; inhibition, % at 10 µM; 210,000 tested, 0.25% active
An asterisk follows results filed as active; i = inactive; nt = no result given; ! = a repeat was not active. Shown are actives, neighbours in structure and some others; about 3.5% of the full set was active somewhere. No stated cut-off is given here; in the data, active means inhibition above about 50%; inactive means the rest.

SMILES	mHTT CaM bind	Pf apPOL block
Clc1ccc(CN2CCN(c3ccccc3)CC2)c(Cl)c1	25.8	-3.4
c1ccc(CN=C2Nc3ncccc3NC23CCCNC3)cc1 (configuration not stated)	-0.1	-5.3
Cc1[nH]nc2c1C(c1ccsc1)SCC(=O)N2 (configuration not stated)	-3.7	-1.3
COc1ccc(OC)c(CN2CCN(c3ccccc3Cl)CC2)c1	11.7	-3.8
CC(C)N1CCN(Cc2cccc(F)c2)CC1	-1.4	1.5
COc1cccc(CNC(=O)N2CCC3(C2)C(=O)Nc2ccc(OC)cc23)c1 (configuration not stated)	15.4	-5.5
N#CC1=C(N)Oc2n[nH]c(-c3ccc(F)cc3)c2C1c1ccc(F)cc1 (configuration not stated)	-4.0	-9.4
Cc1cccc(NC(=O)c2cccn(Cc3cccc([N+](=O)[O-])c3)c2=O)n1	-16.8	0.6
Nc1cc2nc3ccccc3nc2cc1O	100.3*	0.1
CN(C)c1ccc(CN2CCN(c3ccc(F)cc3)CC2)cc1	37.6	-3.9
CN(C)c1ccc(CN2CC=C(c3ccc(F)cc3)CC2)cc1	51.7*	3.0
COc1ccc(C=C2C(=O)NC(=S)NC2=O)cc1Br	nt	64.2*
COc1cc(C2c3cc4c(cc3OC3(N5CCCC5)CCCC23)OCO4)cc(OC)c1OC (configuration not stated)	29.7	nt
O=[N+]([O-])c1cc2c(cc1CNCCc1c[nH]c3ccccc13)OCO2	68.4*	-2.0
CC12CCC3(C)OCC(CO)(CO1)N23 (configuration not stated)	-2.3	3.1
Cc1ccc(CN2CCN(c3ccc(F)cc3)CC2)cc1	8.2	-0.7
COc1ccc(NC(=O)c2nc(C)n(C3CCN(C)CC3)c2C)c(OC)c1	21.3	58.6*
CCN(CC)C(=O)c1ccc2c(c1)Sc1ncccc1C(=O)N2C(C)C	-2.1	-4.5
C=CCOc1ccc(CC2C(=O)N(C)C(=O)N(C)C2=O)cc1	100.1*	-4.8
COc1ccccc1/C=C1\N=C(c2cncc(Br)c2)OC1=O	-1.0	3.7
CN(C)c1ccc(CN2CCN(Cc3ccccc3)CC2)cc1	3.0	-3.3
O=C1c2ccccc2-c2c3c(cc4ccnc1c24)OCO3	nt	77.0*
O=C(O)C1Cc2cc(C(F)(F)F)ccc2N2CCCCC12 (configuration not stated)	50.4*	2.6
Fc1nc(N2CCNCC2)c(F)c(Sc2ccc(Cl)cc2)c1F	96.3*	nt
Cc1cccc(CC(=O)N2CCCN(C3CCN(Cc4ccc(F)cc4)C3=O)CC2)c1 (configuration not stated)	86.2*	1.4
SMILES	mHTT CaM bind	Pf apPOL block
CCOc1ccc(CC(=O)N2CCCN(C3CCN(Cc4ccccc4)C3=O)CC2)cc1 (configuration not stated)	14.5	-4.1
COc1ccccc1/C=C/CN1CC2CC(C1)c1cccc(=O)n1C2 (configuration not stated)	10.7	4.8
Nc1cc2nc3ccccc3nc2cc1N	19.1	nt
Cc1cccc(N2CCN(CCc3ccccc3)CC2)c1C	100.2*	-2.2
NC(Cc1cc(O)c(O)cc1O)C(=O)O (configuration not stated)	nt	81.4*
Cc1ccc2[nH]c(=S)n(-c3ccc(Br)c(Cl)c3)c(=O)c2c1	nt	2.2
CC(C)=CCOc1cc(C)cc2oc(=O)c3c(c12)CCC3	-19.0	2.8
O=[N+]([O-])c1c(Br)sc(Br)c1[N+](=O)[O-]	51.8*	nt
CCOC(=O)C1=C(N)Oc2c(oc(CO)cc2=O)C12C(=O)Nc1ccccc12 (configuration not stated)	-5.0	-3.0
CC1N=C(c2ccccc2)c2ccccc2N(CC(=O)Nc2ccc(F)c(Cl)c2)C1=O (configuration not stated)	66.0*	-19.2
NCCc1c[nH]c2ccc(OCc3ccccc3)cc12	80.1*!	2.6
CN(C)CC(=O)Nc1ccc(Br)cc1C(=O)c1ccccc1Cl	14.0	-2.2
COc1cc(C=C2C(=O)NC(=O)NC2=O)ccc1OCC(=O)O	4.0	-1.4
O=Cc1nc2ccccc2n1Cc1ccccc1	35.2	-4.8
Cc1cc(C=C2C(=O)N(C)C(=O)N(C)C2=O)c(C)n1-c1ccc(Br)cc1	8.0	-0.6
COc1ccc2c(c1)C1(CCN(S(=O)(=O)c3cccc(Cl)c3)C1)C(=O)N2 (configuration not stated)	35.6	1.8
COc1ccc(-n2c(/C=C/c3ccc(O)c(OC)c3)nc3ccccc3c2=O)cc1	10.1	-3.8
COc1cccc(-n2c(/C=C/c3cccc([N+](=O)[O-])c3)nc3ccccc3c2=O)c1	26.5	-1.0
O=C(Cc1ccccc1)NC(Oc1ccccc1[N+](=O)[O-])C(Cl)(Cl)Cl (configuration not stated)	-3.0	-1.1
Cc1nn(-c2ccccc2)c([Se])c1C=NC1CCCCC1	63.0*	-0.9
COc1cc(CNCCc2c[nH]c3ccccc23)c([N+](=O)[O-])cc1OC	14.5	-1.3
O=C(c1ccncc1)N1CC2CC(C1)c1cccc(=O)n1C2 (configuration not stated)	-8.7	2.3
O=C(O)c1cccc2c1NC(C(=O)O)C1CC(Sc3ccccc3[N+](=O)[O-])C(Cl)C21 (configuration not stated)	77.0*	-5.0
Cn1c(=O)c2c(c3ccccc31)NC(=S)NN=C2	97.2*	nt
Ic1ccc2c(c1)C1C=CCC1C(c1cccnc1)N2 (configuration not stated)	97.0*	-3.0
SMILES	mHTT CaM bind	Pf apPOL block
CCN1CC2(C)CCC(OC)C34C5CC6CCC(O)(C5C(=O)O6)C(C(O)C23)C14 (configuration not stated)	nt	-1.3
COc1ccc(CNC(=O)c2nc(C)n(C3CCN(C)CC3)c2C)cc1OC	4.3	-7.6
COc1cc(/C=C/[N+](=O)[O-])c(OC)cc1C	24.8	-3.8
COc1ccc(N=Cc2cc3c(cc2O)OC(N)=C(C#N)C3c2ccco2)cc1 (configuration not stated)	71.0*	-3.3
CC(C(=O)Nc1ccc(Cl)cc1C(=O)c1ccccc1)N1CCOCC1 (configuration not stated)	0.7	-3.2
COc1ccc(OC)c(NC(=O)c2nc(C)n(C3CCN(C)CC3)c2C)c1	27.2	-4.7
O=C1C2CCCN2C(c2ccncc2)N1c1ccc(Cl)c(Cl)c1 (configuration not stated)	85.3*	0.4
Fc1ccc2c(c1)[C@@H]1C=CC[C@@H]1[C@H](c1cccnc1)N2	16.7	nt
CCSc1nc2ccccc2c(=O)n1-c1cc(C)cc(C)c1	-4.1	-1.1
COc1cccc(C=C2Oc3cc(OC(=O)N(C)C)ccc3C2=O)c1	10.6	-0.5
CCC12CN3CC(CC)(CN(C1)C3c1ccccn1)C2O (configuration not stated)	100.0*	-14.4
CCn1cc(C(=O)NCc2ccccc2)c2cccnc21	-3.5	-16.9
O=C(c1ccc2c(c1)ncn2-c1ccc(OCc2ccccc2)cc1)N1CCC2(CC1)OCCO2	52.0*	-6.4
CCNC1(c2cccs2)CCCCC1	-2.0	nt
Cc1ccc(-c2nnc(N3CCC(C(=O)N4CCC5(CC4)OCCO5)CC3)o2)cc1	20.8	-6.6
NCCc1cc(O)c(O)cc1O	31.3	nt
CN1C(=O)C(=Cc2cccn2-c2ccc(S(N)(=O)=O)cc2)C(=O)N(C)C1=O	7.0	-2.6
CC=Cc1cc(OC)c(OC)cc1OC	nt	-8.4
